Jurkat NFkB inh: inhibitors of induced NF-kB luciferase reporter, primary screen, TCR NF-kB activation inhibitor project, cell-based, luminescence, uHTS; Jurkat, PMA/ionomycin-induced NF-kB luciferase reporter; inhibition, % at 4 µM; 0.53% of 330,000 active; in the data active = inhibition above about 50%
697 NFkB inh: inhibitors of PMA/ionomycin-induced NF-kB reporter, 697 cells, primary screen, B-cell NF-kB inhibitor project, cell-based, luminescence, uHTS. 697 B-cell NF-kB luciferase reporter, 16 h. inhibition, % at 4 µM. 0.33% of 330,000 active. AID 435022, 2010; in the data active = inhibition above about 35%
Beta apoptosis: inhibitors of cytokine-induced beta cell apoptosis, primary screen, luminescence; INS-1E cytokine-induced death, ATP luminescence, 48 h; percent of positive-control rescue, neutral wells zero; protection from apoptosis, % (no concentration beside the values); 0.8% of 300,000 active; AID 435005, 2010;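 active = Every replicate reaches about 75%, or at least half do and their mean reaches it too, limit read from the data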;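 note: 0% = cytokine-treated negative control wells and 100% = positive control rescue; higher means more ATP so stronger rescue from cytokine killing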
Gli-Sufu antag: Gli-Sufu pathway antagonists, primary screen, luciferase luminescence, Sufu-KO-LIGHT cells, uHTS | 0.74% of 340,000 active | inhibition, % at 5 µM | Sufu-KO-LIGHT fibroblasts, Gli luciferase reporter luminescence;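 active = inhibition above about 55%, limit read from the data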;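 note: 0% = DMSO-treated cells and 100% = wells with medium but no cells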
* = called active by the depositor; / = not tested or not shown. Rows were chosen to be rich in hits. Some 1.8% of all compounds tested hit in one or more screens of this group.

SMILES | Jurkat NFkB inh | 697 NFkB inh | Beta apoptosis | Gli-Sufu antag
CCN1CCN(Cc2ccc(NC(=O)c3ccc(C)c(NC(=O)c4cncc(-c5cccs5)c4)c3)cc2C(F)(F)F)CC1 | / | / | / | 72*
O=C(CCl)N(c1ccccc1)C1CCCCC1 | 1 | -9 | 107* | 5
COc1cccc(CN2CCN(Cc3cc(OC)c(OC)cc3[N+](=O)[O-])CC2)c1 | -1 | 15 | -1 | 5
Cc1cccc(NCc2n[nH]c(=S)n2-c2ccccc2)c1 | 12 | -8 | -2 | -24
COc1ccc(OC)c(N(CC(=O)N2CCC(C)CC2)S(=O)(=O)c2ccccc2)c1 | 3 | 14 | / | 11
COc1ccc(C[C@H]2CN3C(=NC[C@@H]3Cc3ccccc3)N2CCNC(=O)CCC2CCCCC2)cc1 | 36 | 6 | 101* | 17
Cc1cccc(NCc2ccc(O)c3ncccc23)c1 | -4 | -12 | 6 | -2
CC1CC(C)C[N+](=C2C=C(N3CCCC3)CC(C)(C)C2)C1 (configuration not stated) | / | / | / | 86*
Cn1c(=O)[nH]c(=O)c2c1nc(N1CCN(CCO)CC1)n2Cc1ccccc1Cl | -39 | -52 | / | 44
O=C(NCc1ccccc1Cl)c1cccc(C(F)(F)F)c1 | -16 | 17 | 9 | 5
Cc1ccc(C(=O)O/N=C/c2c(N3CCOCC3)n(C)c3ccccc23)cc1 | 26 | 32 | 99* | 12
COc1cc(C=NO)nc(-c2ccccn2)c1 | / | / | / | 87*
O=c1c2ccccc2nc(COc2ccccc2)n1/N=C/c1ccc(O)cc1O | 22 | -26 | 87* | 0
Cc1cc(/C=N/n2cnnc2)c(C)n1-c1ccc2c(c1)OCO2 | 8 | 4 | / | 1
O=C(Nc1ccc(F)c(Cl)c1)Nc1csc2ccccc12 | -8 | -36 | 83* | -13
CCCCCc1cc(=O)oc2c(C(CCN(CC)CC)c3ccc(OC)cc3)c(OC)cc(OC)c12 (configuration not stated) | 7 | 12 | 98* | 6
CN1CCc2c(sc(NC(=O)c3ccc4ccccc4c3)c2C(N)=O)C1 | -144 | -85 | 7 | /
CCN(c1ccccc1)S(=O)(=O)c1ccc(Cl)c(NC(=O)COC(=O)c2cc(O)c3ccccc3c2O)c1 | 8 | -4 | 79* | /
CCCOC(=O)/C(C(N)=NCc1ccccc1)=C(\O)OCCC | 7 | 8 | 109* | 8
Cc1ccc(NC(=O)c2c(C(F)(F)F)nn(C)c2SCc2cccc(C(F)(F)F)c2)cc1C | -4 | -42 | 88* | 46
O=C(O)CSc1cc(NS(=O)(=O)c2ccc(Cl)cc2)c2ccccc2c1O | / | / | 9 | 6
O=C(CNc1ccccc1)N/N=C/c1c(O)ccc2ccccc12 | 23 | -1 | 84* | -4
CC(C)(C)c1ccc(Cn2c(=N)n(CC(O)c3ccco3)c3ccccc32)cc1 (configuration not stated) | 18 | -13 | 38 | 65*
CC(=O)c1ccc(S(=O)(=O)Nc2cccc(-c3ccc4nncn4n3)c2)cc1 | -5 | 0 | 1 | -7
C/C(=N\Nc1nc(N)cc(Cl)n1)c1cccc(N)c1 | -9 | 7 | -1 | -2
SMILES | Jurkat NFkB inh | 697 NFkB inh | Beta apoptosis | Gli-Sufu antag
COc1cc(OC)c2c(-c3cccc(-c4ccc(CO)cc4)c3)cc(=O)oc2c1 | / | -142 | / | 70*
CN(C)CCCN(C(=O)c1ccc(S(=O)(=O)N2CCCCCC2)cc1)c1nc2ccc(F)cc2s1 | -21 | -45 | -6 | 26
Cc1ccc2[nH]c(C(=O)N/N=C/c3ccccc3O)c(C)c2c1 | 27 | -32 | 86* | 11
Cc1ccc(Oc2nc(C(F)(F)F)nc3ccccc23)cc1 | 5 | 8 | 4 | -30
O=C(Nc1cccc(NC(=O)c2cc([N+](=O)[O-])ccc2Cl)n1)c1cc([N+](=O)[O-])ccc1Cl | 50 | -100 | 104* | 2
Cc1ccc(NC(=O)COC(=O)c2nn(-c3ccc(Cl)cc3)cc2O)cc1 | -11 | 11 | 1 | 48
COc1ccc(S(=O)(=O)N2CCCCC2)cc1NC(=O)Cc1c[nH]c2ccccc12 | 1 | 12 | 11 | 2
FC(F)(F)c1cccc(N2CCN(C(=S)NC3CCCCC3)CC2)c1 | -3 | -1 | 16 | 22
CSc1ccccc1OCc1cc(C(=O)N2CCNC(=O)C2)no1 | 4 | 3 | / | 0
CC12CCC(=O)C=C1CCC1C2CCC2(C)C(C(=O)CO)CC(O)C12 (configuration not stated) | / | / | / | 4
CCN1c2ccccc2N(C)C1(C)c1ccccc1 (configuration not stated) | / | / | 106* | 38
Cc1c(OCC(=O)N2CCC(C(=O)O)CC2)ccc2c1oc(=O)c1ccccc12 | 2 | -4 | / | -2
Cc1cccc(OCC(=O)Nc2ccc(C(=O)NCc3cccnc3)cc2)c1 | 7 | 11 | 113* | /
CCN(CC)C(=O)Cn1c(=O)n(Cc2ccc(F)cc2)c(=O)c2sccc21 | 6 | -9 | -4 | 27
CN1/C(=C/c2cc[n+](C)c3ccccc23)C=Cc2ccccc21 | / | / | / | 89*
O=C(/C=C/c1ccccc1)NC(=S)NNC(=O)c1cnccn1 | 15 | -17 | 78* | -1
COc1cc2nc(N3CCNCC3)nc(N)c2cc1OC | -31 | -20 | -7 | 2
C/C(=N\NC(=O)c1cc(-c2cccnc2)nc2ccccc12)c1ccc(O)cc1O | 39 | -26 | 90* | 24
CCN1C(=O)[C@H]2[C@@H](c3ccc(C)cc3)N3C(=O)N(c4ccc(C)cc4)C(=O)[C@@]3(CC)[C@H]2C1=O | -4 | 2 | -8 | -12
O=C(COc1ccccc1-c1ccccc1)N/N=C/c1ccc2ccccc2c1 | / | / | 97* | 47
COC(=O)[C@@H](Cc1ccccc1)N(Cc1ccccc1)S(=O)(=O)N(Cc1ccccc1)[C@H](Cc1ccccc1)C(=O)OC | 26 | 2 | 119* | 18
Cc1ccc(S(=O)(=O)NCCC(=O)NCc2ccco2)cc1 | 31 | -29 | -3 | 0
COc1ccc(Nc2ccc3c(c2)=NC2(CCCCC2)[N+]=3[O-])cc1 | 17 | -36 | 104* | 17
O=C1c2ccc3c4c(ccc(c24)C(=O)N1c1cccc(O)c1)C(=O)N(c1cccc(O)c1)C3=O | 4 | -43 | 118* | 22
C=CCn1c(SCN2C(=O)c3ccccc3C2=O)nc2ccc(Cl)cc2c1=O | 6 | -59 | 98* | /
COc1ccc(CN2CCN(CCSc3ccc(C)cc3)CC2)c(OC)c1OC | 0 | -8 | 123* | 32
